Reference: ChEMBL document CHEMBL4513216, “Probing the Open Global Health Chemical Diversity Library for Multistage-Active Starting Points for Next-Generation Antimalarials” (ACS Infect Dis, 2020)
The whole screen tested about 69,000 compounds, of which about 8,600 (12%) showed an effect of 50% or more. Shown is part of a subset that was picked to be rich in strong results.

System: Plasmodium berghei
Assay: Screen against P. berghei liver stage (PbLuc), transformed with Luciferase, at 10uM
Assay type: functional, HepG2
Details: tested at 10 uM

| SMILES | INHIBITION |
| --- | --- |
| Cc1cccc(C(=O)N2CCC3(CC2)CC(c2cnn(C)c2)CO3)c1 (stereo unspecified) | 69.5% |
| COc1ccccc1OCCN1CCCCC1Cn1cncn1 (stereo unspecified) | 79.5% |
| COCCN1CCC2(CCC(=O)N2Cc2csc(C)n2)CC1 | -45.8% |
| Cc1nc(CN2CCCC2c2noc(C3CC3)n2)oc1C (stereo unspecified) | 49.35% |
| Cc1ccc(C)c(S(=O)(=O)CCNC2CCc3ncnn3C2)c1 (stereo unspecified) | -21.9% |
| Cc1cnn(CC2CN(Cc3nnc(C(C)C)o3)CCO2)c1 (stereo unspecified) | 30.6% |
| Cc1ccc(CN2CCN(C(=O)CCc3nc(Cl)n[nH]3)CC2=O)cc1 | 29.4% |
| c1cc(CNCc2cccc3c2OCCCO3)cc(Cn2cncn2)c1 | 53.1% |
| O=C(C1CCOC1)N1CCC2(CC1)CN(Cc1nccs1)CCO2 (stereo unspecified) | 15.9% |
| Cc1cc(N2CCCCC2)c(C#N)c(C)n1 | 25.2% |
| O=S(=O)(NCC1COc2ccccc2C1)N1CCCCCC1 (stereo unspecified) | -9.3% |
| CCN(CC1CN(Cc2ncc[nH]2)CCO1)c1cccnn1 (stereo unspecified) | 11.1% |
| C=CNC(=O)c1nnc2ccc(N3CCOCC3)cc2n1 | 11% |
| O=C1NC2(CCN(C(=O)CN3CCOCC3)CC2)Nc2ccc(Cl)cc21 | 23.75% |
| COc1ccc(OC)c(CNC(=O)N2CCC(n3cncn3)CC2)c1 | 21% |
| Cn1cc(C2CC(=O)NC23CCN(C(=O)C2CC=CC2)CC3)cn1 (stereo unspecified) | -61.6% |
| CCN1CCC2(CC1)CC(NC(=O)c1csnn1)c1ccccc1O2 (stereo unspecified) | 41.2% |
| Cc1cc2c(=O)n3c(nc2s1)CCN(C(=O)c1ccn(C)n1)CC3 | 0.301% |
| Cc1noc(C)c1CN1CC[C@@H](OCC2CC2)[C@@H](Cc2ccccc2)C1 | 73.4% |
| OCc1cnc(Nc2ccccc2)nc1 | -7.27% |
| Fc1ccccc1Sc1ccccc1CNC1=NCCN1 | 75.7% |
| Cc1ccc(C2=CCN(C(=O)C3CCN(C)C(=O)C3)CC2)cc1 (stereo unspecified) | -14.7% |

| SMILES | INHIBITION |
| --- | --- |
| Cn1cc(CCC(=O)N2C[C@H]3CC[C@@H](C2)N(Cc2ccccn2)C3)cn1 | 6.11% |
| C[C@@H]1CN(C2(C(=O)N3CCOCC3)Cc3ccccc3C2)C[C@H](C)O1 | 21% |
| O=c1cc(-c2ccccc2)nc2n1CCCCC2 | 49% |
| CN1CC2(CCN(C(=O)c3ccc(-n4cccn4)cc3Cl)C2)OC1=O (stereo unspecified) | 32.5% |
| CN1CCCCC1CCC(=O)NCCCn1nccc1C1CC1 (stereo unspecified) | 47.7% |
| Cc1cccn2c(CNC(C)CCc3ccc(O)cc3)cnc12 (stereo unspecified) | 65.8% |
| Cc1nc(C(=O)N2CCC(c3nnc(Cn4ccnc4)n3C)CC2)cs1 | -19.5% |
| CS(=O)(=O)N[C@@H]1CN(C(=O)c2ccccn2)[C@@H]2CCCO[C@@H]21 | 37.5% |
| COc1ccc(S(=O)(=O)Nc2cnc(N(C)C)nc2)cc1 | 40.6% |
| CN1CCN(C(=O)c2ccc(=O)n(C)c2)c2ccccc21 | 50.4% |
| CC(NC(=O)NCC1(O)CCC1)c1ccc(OCC2CC2)c(F)c1 (stereo unspecified) | 13.4% |
| CCCC1C=CCN1C(=O)c1cc(COc2ccccc2)[nH]n1 (stereo unspecified) | -1.49% |
| CN(C)C(=O)COCc1cncc2c1CCN(Cc1ccccc1)C2 | -45.5% |
| O=C1CN(c2ccc(CNC(=O)Nc3nnc(C4CC4)s3)cc2)CCN1 | 59.6% |
| CCn1nc2c(cc1=O)CN(Cc1nc(N)c3ccccc3n1)CC2 | 15.8% |
| CC(=O)N1CCOCC(Cc2ccc3c(ccn3C(C)=O)c2)C1 (stereo unspecified) | 12.59% |
| CC(C)S(=O)(=O)C(C)C(=O)NCc1ccccc1COc1ccccc1 (stereo unspecified) | -4.12% |
| CCOC(=O)C1CCN(C(=O)c2cc(Br)ccc2-n2cnnn2)CC1 | 17.6% |
| CC(C)NC(=O)C1CCN(c2nc3nc[nH]c(=O)c3s2)CC1 | 4.35% |
| CC(C)COc1cncc(N2CCCN(c3ncccn3)CC2)n1 | 50.4% |
| CC(C)N1CCC(c2ccnc3c(C(=O)N4CCOCC4)ncn23)CC1 | 12.7% |
| COCC1CC2(CCN(Cc3cccc(C#N)c3)CC2)CN1C(C)C (stereo unspecified) | -11.2% |

| SMILES | INHIBITION |
| --- | --- |
| c1cncc(CNc2cncc(C3CCCN3)n2)c1 (stereo unspecified) | 6.26% |
| Cc1cc(=O)c2ccccc2n1CC1CCCN(C)C1 (stereo unspecified) | -9.92% |
| CCN(C(C)=O)C1CCN(c2nccc(CCC(F)(F)F)n2)C1 (stereo unspecified) | 48.5% |
| CCc1ncnc(N2CCOCC2C(N)=O)c1F (stereo unspecified) | -4.95% |
| O=c1[nH][nH]cc1-c1ccnc(NCCc2ccc(F)cc2)n1 | 20.4% |
| CS(=O)(=O)N1CCN(c2ccc(Nc3ccccn3)nn2)CC1 | 21.5% |
| Cc1cccc(N2CCc3ncnc(C4CC4)c3CC2)n1 | -11.6% |
| Cc1c(NC(C)C(C)C)cccc1C(=O)NCc1nccn1C (stereo unspecified) | 57.4% |
| CCc1cccc(-n2nnc(C(=O)O)c2-c2ccncc2)c1 | 45.8% |
| Cn1cnc2c1C(COCc1ccccc1)N(Cc1ccncc1)CC2 (stereo unspecified) | 15.9% |
| O=C(NCc1ccc(C(=O)O)o1)c1ccc(F)cc1 | 51.1% |
| CN1[C@H](CN2CCCC2)C[C@@H]2CN(C(=O)Cc3cccs3)CC[C@@H]21 | 49.1% |
| COc1ccccc1N1CCN(C(=O)CSC(C)C)C(C)C1 (stereo unspecified) | 17.6% |
| CC(C)N(C)Cc1cncc2c1CCN(CC1CC1)C2 | 44.8% |
| CCNc1ncc(C(=O)Nc2nnc(N3CCCCC3)[nH]2)s1 | 51.1% |
| Cc1ccc(C(=O)NCCC2CN(c3cnn(C)c(=O)c3)CCO2)s1 (stereo unspecified) | 24.7% |
| Cc1cnc(N2CCOC3(CCCN(CC(=O)N(C)C)C3)C2)nc1 (stereo unspecified) | -29.8% |
| CCN1CCCC(c2nc(O)c3cc(C)ccc3n2)C1 (stereo unspecified) | 16.8% |
| CN1C(=O)C2(CCN(Cc3nccn3C)CC2)c2ccccc21 | -19.6% |
| CCc1[nH]c2c(CNc3cncc(C(=O)N(C)C)n3)cc(C)cc2c1C | 14.3% |
| CS(=O)(=O)NC[C@@H]1OC[C@H]2CN(Cc3ccsc3)CC[C@H]21 | -4.32% |
| O=C(c1ccc(C2CCNC2)cc1)N1CCC(N2CCC(O)CC2)CC1 (stereo unspecified) | -8% |
